Compound activity deposited in PubChem by Broad Institute.
A selection: hits, their analogues and other compounds. The true share with any hit is near 3.3%.
FGF22 binding-1: binders of human FGF22 protein, primary screen, FGF22 synaptogenesis inhibitor project, biophysical, thermal shift, single point; AID 651658, 2012; hit rate 1.5% among 340,000; activity (Tm shift, normalised), % at 9.99 µM; Fibroblast growth factor 22 (Homo sapiens), Q9HCT0; recombinant FGF22 thermal shift, SYPRO orange fluorescence; percent of sucrose octasulfate shift, DMSO zero;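 active = mean Tm shift, scaled 0 neutral to 100 positive control, at about 1.3% or above, every replicate too, limit read from the data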
Target sequence (Q9HCT0 whole entry, looked up): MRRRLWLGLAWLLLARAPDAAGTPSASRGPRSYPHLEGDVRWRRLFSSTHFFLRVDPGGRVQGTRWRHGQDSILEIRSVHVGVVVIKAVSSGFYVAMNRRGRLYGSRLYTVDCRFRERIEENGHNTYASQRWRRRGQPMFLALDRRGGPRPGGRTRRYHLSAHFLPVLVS
Casp6 inh: human caspase-6 inhibitors, primary screen, biochemical, VEID-R110 fluorescence, single point, set 2; purified caspase-6, Z-VEID-R110 cleavage fluorescence; P55212; hit rate 0.53% among 350,000; inhibition, % at 12.5 µM;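 active = mean inhibition across replicates at least about 35%, with every replicate also reaching that limit, limit read from the data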
Target sequence (P55212 24-179 limits assumed): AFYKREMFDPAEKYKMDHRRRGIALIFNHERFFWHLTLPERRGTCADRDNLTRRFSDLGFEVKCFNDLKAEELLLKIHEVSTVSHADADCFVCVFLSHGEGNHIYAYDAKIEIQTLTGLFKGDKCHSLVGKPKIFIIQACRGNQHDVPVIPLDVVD
Target sequence (P55212 194-293 limits assumed): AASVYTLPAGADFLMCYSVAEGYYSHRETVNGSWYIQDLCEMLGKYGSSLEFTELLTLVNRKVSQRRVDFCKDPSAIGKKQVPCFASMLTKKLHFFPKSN
ERAP1 inh: human ERAP1 aminopeptidase inhibitors, primary screen, biochemical, single point, plate reader; recombinant ERAP1, Leu-AMC fluorescence, 60 min; inhibition, % at 10.7 µM; hit rate 0.15% among 340,000; AID 652197, 2013;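 active = mean replicate inhibition of at least 30%, or all replicates individually reaching that 30% level; inactive = mean below 30% and not every replicate reaching it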
INS-1E GSIS act: GLuc luminescence reporter in INS-1E cells, primary screen for activators of glucose-dependent secretion of insulin | INS-1E GLuc reporter insulin secretion, 2-3 h | activation, % at 16.6 µM | hit rate 0.61% among 370,000 | AID 743287, 2014;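 active = lowest replicate activation of at least 40%, so every replicate reaches that level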
SIRT5 inh: SIRT5 desuccinylase inhibitors, primary screen, biochemical, fluorescence imaging, single point, set 5; NAD-dependent protein deacylase sirtuin-5, mitochondrial (Homo sapiens), Q9NXA8; Purified SirT5, succinyl-peptide AMC, trypsin-coupled fluorescence; inhibition, % at 15 µM; hit rate 1.1% among 330,000; AID 652115, 2013; in the data active = inhibition above about 15%
FGF22 binding-2: binders of human FGF22 protein, dose response, FGF22 synaptogenesis inhibitor project, biophysical, thermal shift, cherry-pick retest; thermal shift activity, °C (ΔTm) at 38 µM; recombinant FGF22 thermal shift, SYPRO orange fluorescence; shares compounds with FGF22 binding-1; hit rate 2% among 1,000; AID 720646, 2013;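 active = fitted rise in melting shift crosses a set limit at or below the top valid dose tested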
FGF22 TSA DP: binders of human FGF22 protein, dose response, FGF22 synaptogenesis inhibitor project, biophysical, thermal shift, dry powder. shares compounds with FGF22 binding-1. Thermal shift assay, SYPRO orange, melting temperature shift. Tm shift (activity), % at 38 µM. 50 tested, under 10 active. AID 743017, 2013;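 active = compounds whose fitted dose curve of melting temperature shift rises past a set threshold within the tested doses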
SYPRO no-protein: compound-only thermal shift signal without protein, dose response, artefact control for FGF22 binder project, biochemical, cherry-picked samples, RT-PCR instrument; shares compounds with FGF22 binding-1; compound-only SYPRO orange thermal shift counter-screen, no protein; AC50, µM (top dose mostly 38 µM); hit rate 2% among 1,000; AID 743019, 2013;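 active = rising signal whose fitted curve reaches the 0.54 level within the top valid dose, showing a melting point, actives reach about 13 µM in these data; inactive = the rest, including activity in the opposite direction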; note: value is where the raw curve crosses a fixed level and not half-maximal
Numbers stand for hits; – = inactive; · = not tested or not shown.

SMILES	FGF22 binding-1	Casp6 inh	ERAP1 inh	INS-1E GSIS act	SIRT5 inh	FGF22 binding-2	SYPRO no-protein	others
CO[C@@H]1CN(C)C(=O)c2ccc(NS(=O)(=O)c3ccc(Oc4ccccc4)cc3)cc2OC[C@H](C)NC[C@@H]1C	1.2	–	–	–	–	–	–
CCOC(=O)CSc1nc2ccccc2c(=O)n1CC(C)C	43	–	–	–	–	·	·
Cc1ccc(NC(=O)CCC(=O)N/N=C/c2cccnc2)cc1	–	–	–	–	–	·	·
C[C@@H]1CN([C@H](C)CO)C(=O)c2cccc(NC(=O)CCCCCC(=O)Nc3ccccc3N)c2O[C@H]1CN(C)Cc1ccccc1	–	–	–	–	–	·	·
CN(C)S(=O)(=O)c1cccc(NC(=O)CSc2nc3ccccc3[nH]2)c1	–	–	–	–	–	·	·
Cn1c(=O)[nH]c(=O)c2c1nc(N1CCCCCC1)n2CCN1CCCCCC1	·	·	·	–	·	·	·
O=C(N/N=C/c1ccc(C(F)(F)F)cc1)c1ccc(O)cc1	2.4	–	–	–	–	–	–	FGF22 TSA DP=–
O=S(=O)(Nc1ccc(S(=O)(=O)N2CCCCCC2)cc1)c1cccs1	–	–	–	–	–	·	·
CC(=O)N1[C@H](CO)[C@H](c2ccccc2)[C@H]1CN(C(=O)c1cccc(F)c1)C(C)C	1.7	–	–	–	–	–	–
CO[C@@H]1CN(C)C(=O)c2cc(NC(=O)C3CC3)ccc2OC[C@H](C)N(C(=O)Cc2ccccn2)C[C@H]1C	·	–	–	–	–	·	·
O=C(NCC(F)(F)F)[C@@H]1[C@@H](CO)[C@@H]2Cn3c(cccc3=O)[C@@H]2N1C(=O)c1ccccc1F	–	–	–	–	–	·	·
CN(CC(=O)NCCc1ccc(S(N)(=O)=O)cc1)S(=O)(=O)/C=C/c1ccccc1	–	–	–	–	–	·	·
C=CCC1c2cccc(C(=O)O)c2C(=O)N1c1cccc(OC)c1 (centres undefined)	17.5	–	–	–	–	–	–
COc1ccc(-c2ccc([C@H]3[C@@H](CO)N4CCCCN(C(=O)c5ccc6c(c5)OCO6)C[C@H]34)cc2)cc1	1.3	–	–	–	–	–	–
C[C@H]1CN([C@@H](C)CO)C(=O)Cc2cc(N(C)C)ccc2O[C@H]1CN(C)S(=O)(=O)c1ccccc1	–	–	–	–	–	·	·
Cc1[nH]c2ccccc2c1C(=O)C(=O)NCCOc1ccccc1	17.1	–	–	–	–	–	–
O=C(O)c1ccc(-n2cccc2/C=C2/NC(=O)N(c3cccc(Cl)c3)C2=O)cc1	–	81	–	·	–	·	·
O=C(Nc1ccccc1)N1C[C@@H]2[C@H](c3ccccc31)[C@@H](CO)N2CC1CCCC1	–	–	–	–	19	·	·
CCc1cccc(NS(=O)(=O)c2ccc3c(c2)NC(=O)CC(=O)N3)c1	1.7	–	–	–	–	–	–
COc1ccc(NS(=O)(=O)c2cccc(C(=O)NNC(=O)c3ccccc3O)c2)cc1	2.0	–	–	–	–	–	–
O=C(Nc1nc2c(s1)CN(Cc1ccccc1)CC2)C1CCCC1	–	–	–	–	–	·	·
CCN(C[C@H]1N[C@@](CC)(C(=O)OC)[C@H]2C(=O)N(C)C(=O)[C@@H]12)S(=O)(=O)c1ccc(-c2ccccc2)cc1	–	–	–	–	–	·	·
